Measurements taken from PubChem BioAssay AID1347120 (National Center for Advancing Translational Sciences (NCATS), 2019).
The whole screen tested about 390,000 compounds, of which about 930 (0.24%) were called active. Another 5% or so got no clear call; they are omitted. Calls come from the whole dose curve; as a rule, active = well fitted activation curve with a large enough effect; inconclusive = small, poorly fitted or top-dose-only effect; inactive = no such curve, though single readings can be large or run the other way. The list comes from a sample in which actives are over-represented; it also holds similar structures and randomly drawn compounds.

experiment: qHTS for Suppressors of FUS Proteinopathy: Primary screen using FUS-linked yeast assay; note: nearly all actives have a fitted effect of over 55% in size;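 for growth rescue (activation): plate controls were DMSO vehicle for no effect and reference control for full effect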; conditions: S. cerevisiae FUS-expressing, OD600, 24 h; Potency: growth rescue; series mostly up to 76.6 µM; growth rescue (activation): at the top concentration
From the text: Several widespread neurodegenerative diseases, including Alzheimer disease, Huntington disease, Frontotemporal Lobar Degeneration (FTLD) and Amyotrophic Lateral Sclerosis (ALS), share a common pathological feature, namely accumulation of specific protein aggregates in diseased tissue. These diseases which is associated with protein misfolding (proteinopathies) have become increasingly problematic as the population ages and life expectancies are extended. Most proteinopathies are currently incurable, a situation confounded by the fact that the basis of neurodegeneration is generally poorly understood. There exists urgent and significant need to find therapeutics that can inhibit the toxicity associated with protein aggregation. A novel approach to understand the underlying mechanisms of neurodegenerative diseases has recently emerged in which the disease conditions are modeled in the yeast (Saccharomyces cerevisiae), a tractable eukaryotic organism with conserved protein quality control mechanisms. Yeast offers quick and reliable genetic manipulations and can be easily tailored to high-throughput screening (HTS).
For this project, a yeast model of the FUS proteinopathies (a spectrum of neurodegenerative diseases that include ALS and a subtype of FTLD) was generated and employed. The cytoplasmic accumulation of the DNA/RNA-binding protein FUS (also known as TLS) is causative to both familial and sporadic forms of ALS and FTLD. This yeast model recapitulates neuronal pathology by showing severe cytotoxicity associated with cytoplasmic accumulation of FUS aggregates and a specific interaction between FUS and TDP-43, another ALS-associated protein. […] Specifically, the cellular accumulation of misfolded FUS that disrupts RNA homeostasis in both yeast and higher eukaryotes. This model was validated to be suitable for quantitative HTS (qHTS) use for finding genetic or chemical factors that restore growth. […] Identified compounds that inhibits FUS-yeast toxicity is flagged, re-acquired, and validated for further investigation and optimization.
NIH Chemical Genomics Center [NCGC]
NIH Molecular Libraries Probe Production Centers Network [MLPCN]
Assay Submitter (PI): Frank Shewmaker PhD, Uniformed Services University of the Health Sciences
Compound CP55940 was used as the positive control. Column 1 was treated with CP55940 titration from 92uM (final concentration, 1:2 dilution), while Column 2 was treated with top dose 92uM. Columns 3 and 4 were treated with DMSO only as negative control to assess background and noise signal.
Four hundred fifty microliter of cultured yeast (in 20mL rich medium) provided by Dr. Shewmaker lab was incubated at 30C at 99% humidity for 3hr. The culture was then spun down at 4000rpm for 5min and the cell pellet was resuspended in 2mL of Sdmin Media + ALU(330) + 2.5% Raffinose. One hundred microliter of the suspension was added to 900uL of water and OD of the solution was obtained. Twenty mL of responding medium (provided by Shewmaker lab) + 2.5% raffinose was added to ensure cell density of 0.1; the solution was incubated overnight. Working cell solution (FUS-yeast in Sdmi + Sdmi + 1X ALU + 2% galactose media) was prepared (final OD at 0.005) and 3uL was dispensed in a 1536-well Aurora high based clear bottom assay plates. Controls and library compounds (at various final concentrations from 40uM to 0.32uM) were added using a 1536-well pin array using the Kalypsys pin-tool. The plates were then incubated for 24hrs in a cell-culture incubator (30C; 99% humidity). Absorbance at 600nm was then read using the PerkinElmer ViewLux plate reader.
Potency is the fitted concentration of half-maximal effect.

SMILES | growth rescue (activation) | Potency
Cc1nc(SCCOc2ccc(Cl)cc2)[nH]c(=O)c1Cc1ccccc1 | -21% (inactive) | 
COc1ccc(C2=NS(=O)(=O)N(C)C(C(=O)NC(C)c3ccccc3)=C2)cc1 (stereo not given) |  | inactive
CC1C(=O)Nc2ccc(S(=O)(=O)N3CCN(c4ccccc4F)CC3)cc2NC1=O (stereo not given) | -20% (inactive) | 
Cc1cccc(-n2ncc(C(=O)N3CCc4ccccc4C3)c2C2CCN(C(=O)OC(C)(C)C)CC2)c1 | -8.68% (inactive) | 
Cc1nn(C(C)C(=O)Nc2ccc(C(C)C)cc2)c(=O)c2c1sc1ccccc12 (stereo not given) | -11.1% (inactive) | 
CCC1CCCCN1Cc1c(O)ccc2c(=O)c(Oc3ccccc3Cl)c(C(F)(F)F)oc12 (stereo not given) | 41.8% (inactive) | 
C#CCOCCOCCOCCNc1nc(N2CCN(C(=O)C([C@@H](C)CC)n3cc(C(N)COC(=O)C(F)(F)F)nn3)CC2)nc(N2CCN(C(=O)[C@H](CCCCN)n3cc(C(N)CC(C)C)nn3)CC2)n1 (stereo not given in full) | 29.1% (inactive) | 
CCCNC(=O)C1CCN(c2nc3ccc(C)cc3[nH]2)CC1 | 4.98% (inactive) | 
Cc1ccc2nc(N3CCN(c4cccc(Cl)c4)CC3)c3nnnn3c2c1 | -4.98% (inactive) | 
CC(=O)c1cccc(Nc2ccc3cc(S(=O)(=O)N4CCC(C)CC4)ccc3n2)c1 | -8.08% (inactive) | 
CCOc1cccc(NC(=O)CSc2ncc(-c3ccc(Cl)cc3)[nH]2)c1 | 17.4% (inactive) | 
CCc1ccccc1NC(=O)N1CCN(C(=O)c2nsc3ccccc23)CC1 | 19.2% (inactive) | 
Cc1ccc2nc(N3C(=O)C(O)=C(C(=O)c4ccco4)C3c3cccc(O)c3)sc2c1 (stereo not given) |  | 15.8 µM (active)
COc1ccc(-c2onc(C)c2C)cc1S(=O)(=O)NCCc1ccccc1 | 10.1% (inactive) | 
O=C(CN1CCOCC1)Nc1c(Cl)cc(Cl)cc1Cl | -45.1% (inactive) | 
C#CCOCCOCCOCCNc1nc(N2CCN(C(=O)CCCCCCCCCCNC(=O)[C@H](CCCCN)n3cc(C)nn3)CC2)nc(N2CCN(C(=O)CCCCCCCCCCNC(=O)[C@H](CO)n3cc(CCCSC)nn3)CC2)n1 |  | 11.2 µM (active)
N#C/C(=C\c1cccc(F)c1)c1nc(-c2cc3c(ccc4ccccc43)oc2=O)cs1 | -1.96% (inactive) | 
CCC(=O)N1CCc2cc(Br)cc(S(=O)(=O)CCC(=O)N3CCN(c4ccc(F)cc4)CC3)c21 | 1.9% (inactive) | 
CCCCc1nn2c(=O)cc(COC(=O)c3ccc(NC(=O)c4ccccc4C)cc3)nc2s1 | 7.51% (inactive) | 
CCN(CC)c1nn2c(=O)c(C(=O)NCCc3ccccc3)cnc2s1 | 17.5% (inactive) | 
O=C(c1ccc(C(F)(F)F)cc1)N1CCC(c2nc(-c3ccc(S(=O)(=O)N4CCCC4)cc3)no2)CC1 | 6.21% (inactive) | 
CCCCn1c(N)c(N(CCC(C)C)C(=O)COC(=O)c2ccc(CC)cc2)c(=O)[nH]c1=O | 35.6% (inactive) | 
CCCCOc1ccc(CN2C(=O)C(=O)c3cc(Br)cc(C)c32)cc1OC | 2.56% (inactive) | 
CCN(CCCNC(=O)c1cc(Nc2ccc(OC)cc2)nc2ccccc12)c1cccc(C)c1 | 2.94% (inactive) | 
CC(C)NC(=O)Nc1cccc2c1O[C@@H](CN(C)S(=O)(=O)c1ccc(F)cc1)[C@@H](C)CN([C@H](C)CO)C2=O | 21% (inactive) | 
CCCn1c2ccccc2c2cnn(CC(=O)NCC3CCN(Cc4ccc(C)cc4)CC3)c(=O)c21 | -0.459% (inactive) | 
COc1ccc(OC)c(-n2nnc(-c3nc(-c4cc(OC)c(OC)c(OC)c4)no3)c2C)c1 | 18.3% (inactive) | 
COC(=O)c1ccccc1NC(=O)c1ccc2c(=O)n3c(nc2c1)CCCCC3 | 16.4% (inactive) | 

SMILES | growth rescue (activation) | Potency
COc1ccc(N2CCN(S(=O)(=O)c3ccc4c(c3)NC(=O)C(C)C(=O)N4)CC2)cc1 (stereo not given) | 5.53% (inactive) | 
Cc1cc(/C=N/NC(N)=O)c(C)n1C1CCCCC1 |  | 22.4 µM (active)
O=C(CSc1nccn1Cc1ccc(Cl)cc1)NCc1ccccc1 | 17.8% (inactive) | 
COC(=O)c1ccccc1NC(=O)C(Cc1ccccc1)N1Cc2ccccc2C1=O (stereo not given) | 20.6% (inactive) | 
Cn1c(=O)c(=O)n(C)c2cc(NC(=O)c3ccccc3Br)ccc21 | -10.8% (inactive) | 
C#CCOCCOCCOCCNc1nc(N2CCN(C(=O)[C@H](CCC(=O)O)n3cc(C(N)CO)nn3)CC2)nc(N2CCN(C(=O)[C@H](Cc3ccc(O)cc3)n3cc(C(N)[C@H](C)CC)nn3)CC2)n1 (stereo not given in full) | 11.9% (inactive) | 
Cc1cc(C(=O)Nc2cccc(C(F)(F)F)c2)c2c(C)nn(-c3cccc(F)c3)c2n1 | 15.4% (inactive) | 
Cc1cccc(NC(=O)CSc2nnc(CNC(=O)c3cccc(C)c3)n2-c2ccccc2)c1 | 8.61% (inactive) | 
COc1ccc(C2=NN(C(=O)CSc3nc(=O)n4ccc(C)cc4n3)C(c3ccc(C)cc3)C2)cc1 (stereo not given) | -24.8% (inactive) | 
CN(c1ccccc1)S(=O)(=O)c1ccc(NC(=O)COc2ccccc2)cc1 | 17.1% (inactive) | 
COc1cccc(OC)c1OCCN1CCN(C(=O)c2ccco2)CC1 | -15.5% (inactive) | 
CCOCCCn1c(SCC(=O)Nc2ccc(CC)cc2)nc2ccccc2c1=O | 4.6% (inactive) | 
COc1ccccc1-c1cc(C(F)(F)F)nc(S(=O)(=O)CCCC(=O)Nc2ccc(F)cc2F)n1 | 18.6% (inactive) | 
COc1ccc(-c2cc(-c3nc(-c4cc(OC)c(OC)c(OC)c4)no3)[nH]n2)c(OC)c1 | 17.9% (inactive) | 
CN(C)S(=O)(=O)c1cccc(NC(=O)COC(=O)C2(c3ccccc3F)CCCC2)c1 | 19.5% (inactive) | 
Cc1cccc(NC(=O)c2ccc(F)c(S(=O)(=O)N(C)C3CCCCC3)c2)c1 | 35.4% (inactive) | 
CC(=O)c1sc(N2C(=O)c3oc4ccccc4c(=O)c3C2c2ccc(C)cc2)nc1C (stereo not given) | 3.74% (inactive) | 
CN(C(=O)c1ccc2c(c1)N(Cc1cccc(Cl)c1)C(=O)c1ccccc1S2=O)C1CCCCC1 (stereo not given) | 33.1% (inactive) | 
Cc1ccc(N2C(=O)C3N=NN(CC(=O)N4N=C(c5cccc6ccccc56)CC4c4ccccc4)C3C2=O)cc1 (stereo not given) |  | 14.1 µM (active)
CCN(CC)C(=O)CSc1nc2cc3c(cc2c(=O)n1CCCC(=O)NCc1ccc2c(c1)OCO2)OCO3 | 42.4% (inactive) | 
O=C(Nc1c(C(=O)N2CCN(c3ccc(F)cc3)CC2)oc2ccccc12)c1ccco1 | 38.7% (inactive) | 
COc1ccc(N2CCN(c3cc(C)nc4nncn34)CC2)cc1 | -24.9% (inactive) | 
O=C(NCc1ccccc1)c1cccc(NC(=O)N2CCSc3ncccc32)c1 | -8.13% (inactive) | 
CC(C)(C)OC(=O)C[C@@H]1C/C=C\C[C@@H](CC(=O)N[C@H](CO)Cc2ccccc2)C(=O)NC[C@@H](c2ccccc2)OC1=O | 25.1% (inactive) | 
COC(=O)[C@]12C[C@H](CC(=O)NCC34CC5CC(CC(C5)C3)C4)C(=O)N(Cc3ccc(Cl)cc3Cl)C1=C[C@H](COCc1ccccc1)O[C@@H]2C | 31.5% (inactive) | 
O=C(C[C@H]1C/C=C\C[C@@H](NC(=O)OCC2c3ccccc3-c3ccccc32)C(=O)O[C@@H](c2ccccc2)CNC1=O)N[C@H](CO)Cc1ccccc1 |  | 35.5 µM (active)
CCN(C(=O)CSc1nnc(C)n2c1cc1occc12)c1ccccc1 | 22.4% (inactive) | 
